Experimental findings from PubChem BioAssay (NCI) are described below.

What all share (assay): NCI-60 one-dose screen, 48 h (100 = growth as untreated, 0 = no growth, -100 = all killed)
Common to all, as to details: 10 µM unless noted

In test [1] the test system is NCI-H23 lung.
The subject of test [2] is NCI-H226 lung.
The test system of test [3] is HOP-62 NSCLC.
For test [4], the system named is NCI-H460 lung.
Test [5] deals with HOP-92 NSCLC.
The subject of test [6] is NCI-H522 lung.
Test [7] concerns 786-0 renal.
The test system of test [8] is COLO 205 colon.
The test system of test [9] is DU-145 prostate.
The test system of test [10] is MALME-3M melanoma.
Test [11] concerns MDA-MB-231 breast.
For test [12], the system named is RXF 393 renal.
The subject of test [13] is SF-268 CNS.
The subject of test [14] is SF-295 CNS.
For test [15], the system named is SF-539 CNS.
Test [16] deals with UACC-257 melanoma.
Test [17] deals with M14 melanoma.
In test [18] the test system is A549/ATCC NSCLC.
The test system of test [19] is K-562 leukemia.

About 83,000 compounds went through this panel and 20% of them were active in at least one assay; those are over-represented in the sample as a whole.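 Treatment: one concentration, 48 hours, 96-well format. Scoring: percent growth, with anything below 10 considered active.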 Values without a mark were called inactive. Calls of active or inactive are those of the source.

For the compound `C=C(C)[C@@H]1CC[C@]2(C(=O)N3CCN(C)CC3)CC[C@]3(C)[C@H](CC[C@@H]4[C@@]5(C)CC[C@H](O)C(C)(C)[C@@H]5CC[C@]43C)[C@@H]12`, the growth in test [1] was -14.5% (active); in test [2], 129%; in [3], 55.6%; in test [4] it was -69.5% (active); in [5] it was 14.5%; in [6], -89.6% (active). Further, the growth in test [7] is -95.1% (active); in test [8], -69.2% (active); in test [9] it was -57.3% (active); in test [10], -73.1% (active); in test [11], -63.4% (active); in [12] it was -91.6% (active). Besides, the growth in test [13] is -74.8% (active); in test [14], -86.9% (active); in test [15] it was -74.3% (active); in test [16] it was -88.5% (active); in test [17], -86.4% (active).

Take `Cc1ccc(NC(=O)c2cc(-c3nc4ccccc4s3)c(=O)n(NS(=O)(=O)c3ccc(Cl)cc3)c2N)cc1`: the growth in [1] is 102%; in test [2], 80.6%; in test [3], 106%; in [4] it was 105%; in test [5] it was 103%; in test [6] it was 94.4%. The growth in test [18] is 100%; in [7], 101%; in test [8], 114%; in test [9], 107%; in test [19] it was 100%; in [10], 112%. For the same compound, the growth was 96.1% in test [11]; 112% in test [12]; 94.2% in test [13]; 101% in test [14]; 97.2% in [15]; 104% in test [16]. Also, the growth in test [17] is 99.4%.

On to `COc1cc(NC(=O)CSc2nc3ccc(C)cc3c(=O)n2Cc2ccccc2)cc(OC)c1OC`, for which the growth was 74.2% in [1]; 24.7% in test [2]; 45.5% in test [3]; 57.3% in test [4]; 0.585% (active) in test [5]; 31.9% in [6]. Further, the growth in test [18] was 66.6%; in test [7], 43.3%; in [8], 88.6%; in [9] it was 80.7%; in [10] it was 49.8%; in test [11] it was 35.5%. For the same compound, the growth was 24.3% in [12]; 69.1% in [13]; 79.9% in test [14]; 11.8% in [15]; 61.3% in [16]; 65.6% in [17].

With `CC1(C)c2[nH]c3ccccc3c2C[C@]2(C)[C@H]3C(=O)C=C4[C@@H]5C[C@@](C)(C(N)=O)CC[C@]5(C)CC[C@@]4(C)[C@]3(C)CC[C@@H]12`, the growth in test [1] was 72.5%; in test [2], 73.2%; in test [3] it was 85.3%; in test [4], 69.4%; in [5], 55.4%; in test [6], 68.7%. The growth was 65.8% in test [18]; 75% in test [7]; 46.7% in test [8]; 92.2% in test [9]; 31.3% in test [19]; 79.3% in test [10]. Also, the growth in test [11] is 74.1%; in test [12], 70.5%; in test [13], 69.1%; in test [14], 82.9%; in test [15] it was 92.8%; in test [16], 83.2%. Also, in test [17], the growth is 80.2%.

In the case of `CC(C)(C)[Si](C)(C)OC1[C@@H](O[Si](C)(C)C(C)(C)C)[C@@H](CNC(=O)NC(=O)CCl)O[C@H]1n1cnc2c(NC(=O)Nc3ccccc3)ncnc21` (some centres undefined), the growth is -93.3% (active) in test [1]; -93.8% (active) in test [2]; -95.5% (active) in [3]; 11.9% in test [4]; -74% (active) in test [5]; -61.9% (active) in test [6]. Further, the growth in [18] is 1.49% (active); in test [7], -93.8% (active); in test [8], -18.3% (active); in [9] it was -2.39% (active); in test [10], -70.2% (active); in test [11], -72.7% (active). Further, the growth in [12] is -93.1% (active); in test [13], -77.4% (active); in test [14], -71.2% (active); in [15], -86.2% (active); in [16], 14.1%; in test [17] it was -56% (active).

On to `COc1cc2c(cc1OC)C(=O)/C(=C/c1cc(C)c(O)c(C)c1)S2`, for which the growth in test [1] was 39.2%; in test [2], 55.7%; in test [3], 39.4%; in [4], 18.5%; in [5], 88.6%; in test [6], -7.24% (active). Further, the growth in [18] was 36.9%; in test [7] it was 39.6%; in test [8], 104%; in test [9], 25.3%; in test [19] it was 12%; in test [10] it was 71.7%. For the same compound, the growth in test [11] is 56.9%; in [12] it was -6.02% (active); in test [13], 72.9%; in [14] it was 18.4%; in test [15], -3.74% (active); in test [16] it was 70.7%. Besides, the growth in test [17] is 19.1%.

`CCCOC(=O)N[C@H]1CCc2c(Cl)c(OC)c(OC)c(OC)c2-c2ccc(SC)c(=O)cc21`: the growth was 26.8% in test [1]; 6.58% (active) in [2]; 40.5% in [3]; 1.99% (active) in test [4]; -2.58% (active) in test [5]; 12.3% in [6]. Further, the growth is 22.8% in test [18]; 4.31% (active) in [7]; 0.25% (active) in test [8]; 3.02% (active) in test [9]; 9.67% (active) in test [19]; 25.2% in test [10]. The growth in test [11] was -16.7% (active); in [12], 24.3%; in test [13], 24.7%; in [14] it was 17.5%; in [15], 3.18% (active); in test [16], 72.4%. Further, the growth in test [17] was -13.6% (active).

With `N#CC1=C(/N=C/c2ccccc2)Oc2c(ccc3ccccc23)C1c1ccc([N+](=O)[O-])cc1` (centres undefined), the growth in test [1] was 80.2%; in test [2], 65.3%; in test [3] it was 89.1%; in [4] it was 95.2%; in test [5], 88.5%; in [6], 86.2%. For the same compound, the growth in test [18] was 101%; in [7], 102%; in [8], 109%; in test [9], 96%; in test [19] it was 90.7%; in [10], 96.6%. Also, the growth was 72.7% in test [11]; 98.2% in test [12]; 89.2% in test [13]; 98.5% in test [14]; 95.1% in [15]; 97.1% in test [16]. The growth in test [17] is 102%.

Take `Nc1ccccc1NC(=O)c1ccc(-n2nc(-c3ccccc3)c3ccccc32)cc1`: the growth in test [1] was 89.1%; in test [2], 64.7%; in test [3], 84.7%; in test [4], 79.3%; in test [5] it was 78.9%; in test [6], 25%. In addition, the growth in test [18] is 74.5%; in test [8], 117%; in [9], 87.2%; in test [19], 43.7%; in test [10], 68.9%; in test [11], 42.9%. For the same compound, the growth in [12] was 88.7%; in test [13], 68.2%; in [14], 90.7%; in test [15], 48.8%; in test [16], 86.2%; in test [17], 88.9%.

As to `C/C(=N\NC(=O)CSc1nc2ccccc2c(=O)n1CCc1ccc(S(N)(=O)=O)cc1)c1ccccn1`, the growth in test [1] is 50.4%; in test [2], 43.4%; in [3] it was 25.2%; in test [4], 12.1%; in test [5] it was 67.5%; in [6], 18.9%. Moreover, the growth in test [18] is 21.1%; in test [7], 34.8%; in [8], 8.47% (active); in test [9] it was 44.1%; in [19] it was 25.2%; in test [10], 36.5%. Further, the growth in [11] was 27.4%; in [12], 52.8%; in test [13] it was 34.3%; in test [14], 13.4%; in [15], 29.8%; in test [16] it was 45.9%. Also, in test [17], the growth was 17.6%.

Regarding `CCOc1ccc(/C=N/Nc2cc(C)nc3ccc(Br)cc23)cc1`, the growth in test [1] is 82.2%; in test [2], 92.7%; in test [3], 96.5%; in [4] it was 87.2%; in test [5] it was 57.5%; in test [6], 97.7%. Moreover, the growth is 82% in [18]; 96.1% in [7]; 96.2% in test [8]; 94.2% in test [9]; 20.2% in test [19]; 102% in [10]. Moreover, the growth is 68.5% in test [11]; 85.8% in test [12]; 99.7% in test [13]; 82.7% in [14]; 102% in [15]; 96% in test [16]. Moreover, the growth in test [17] was 94%.
